High-throughput results as filed in PubChem BioAssay.
Most compounds without a hit are left out; they make up all but 0.52% or so of the library.
GLS inhibitor = qHTS for Inhibitors of Glutaminase (GLS); Glutaminase kidney isoform, mitochondrial (Homo sapiens), O94925; GLS enzymatic activity, qHTS titration; Potency, µM (doses to about 45.5 µM), for inactives: at the highest dose activity change, negative = inhibition, most hits filed as inhibitors; 0.21% of 410,000 active; AID 624170, 2012
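Enzyme dispensed in phosphate buffer (45 mM, pH 8.2, 0.02% Tween-20), compounds pinned in, then 1 mM L-glutamine solution and the glutamate oxidase–HRP–Amplex Red mix added; fluorescence read immediately and again after 30 min at room temperature.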
USP2a block = qHTS Assay for Inhibitors of Ubiquitin-specific Protease USP2a Using CHOP2 as the Reporter. Potency, µM (doses to about 38.3 µM), for the others: top-dose activity change, negative = inhibition, hits mostly inhibitors. Ubiquitin carboxyl-terminal hydrolase 2 (Homo sapiens), O75604. 0.01% of 330,000 active. USP2 core, Ub-CHOP2 coupled fluorogenic reporter, 485/531;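 note: plate controls were DMSO wells for no effect and full inhibition by NEM control for full effect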
Target sequence (O75604 whole entry, looked up): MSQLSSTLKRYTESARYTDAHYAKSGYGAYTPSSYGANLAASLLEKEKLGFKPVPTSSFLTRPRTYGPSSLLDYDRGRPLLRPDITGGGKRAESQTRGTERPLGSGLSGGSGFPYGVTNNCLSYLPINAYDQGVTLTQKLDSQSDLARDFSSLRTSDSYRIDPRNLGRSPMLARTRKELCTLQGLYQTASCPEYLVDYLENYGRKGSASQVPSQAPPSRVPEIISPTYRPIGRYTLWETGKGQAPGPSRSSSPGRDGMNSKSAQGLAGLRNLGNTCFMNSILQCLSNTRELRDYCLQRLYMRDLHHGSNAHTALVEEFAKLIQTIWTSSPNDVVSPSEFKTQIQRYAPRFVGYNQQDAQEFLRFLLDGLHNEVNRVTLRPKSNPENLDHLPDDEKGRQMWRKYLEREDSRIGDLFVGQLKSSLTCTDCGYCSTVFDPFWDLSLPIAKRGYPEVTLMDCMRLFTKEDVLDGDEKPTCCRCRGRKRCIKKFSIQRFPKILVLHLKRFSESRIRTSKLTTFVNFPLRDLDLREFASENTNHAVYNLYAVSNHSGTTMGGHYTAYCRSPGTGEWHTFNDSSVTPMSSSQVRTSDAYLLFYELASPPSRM
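Cell-free coupled assay: 10nM USP2 core preincubated 30min RT with compound in Tris-HCl pH 8.0/CaCl2/CHAPS buffer, then 25nM Ub-CHOP2 and 25nM reporter substrate; fluorescence (Ex 485/Em 531) read after 60min RT, normalized to NEM inhibition, concentration-response curves fitted.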
KAT2A inh = qHTS Assay for Inhibitors of GCN5L2 | Histone acetyltransferase KAT2A (Homo sapiens), Q92830 | GCN5L2 HAT assay, ThioGlo1 CoA-SH fluorescence | Potency, µM (highest dose often 58.9 µM), inactives show at the highest dose activity change, negative = inhibition, most hits filed as inhibitors | 0.21% of 390,000 active | AID 504327, 2011
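ThioGlo1-coupled HAT assay: 20nM GCN5L2, 70uM acetyl-CoA, 75uM H3(1-25) peptide, pH 7.5. Fluorescence read at 340/540nm at start and after 20 min at room temperature.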
Tb PFK inh = qHTS Assay to Find Inhibitors of T. brucei phosphofructokinase. T. brucei PFK, ADP-Glo luminescence. Potency, µM (doses to about 57.5 µM), inactives show top-dose activity, negative = inhibition, usual class: inhibitors. 0.17% of 330,000 active. AID 485367, 2010;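 note: 0% = uninhibited 1x PFK enzyme wells and -100% = no-enzyme wells; nearly all actives have a fitted effect of over 60% in size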
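Activity is normalized to no-enzyme wells (full inhibition) and 1.25 nM enzyme wells (no inhibition). Reaction: 0.5 mM F6P, 0.1 mM ATP, 45 min RT, ADP-Glo luminescence; concentration-response curves fitted and classed by quality.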
PGK inhibitor = qHTS Assay to Find Inhibitors of Phosphoglycerate Kinase; Phosphoglycerate kinase, glycosomal (Trypanosoma brucei brucei), P07378; PGK/GAPDH coupled, Kinase-Glo luminescence, 60 min; Potency, µM (series often up to 57.5 µM), for inactives: at the highest dose activity change, negative = inhibition, most hits filed as inhibitors; 0.043% of 380,000 active; AID 602233, 2012; note: nearly all actives have a fitted effect of over 60% in size
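Luminescent ATP detection (Kinase-Glo Plus) follows a 60-minute room-temperature incubation, with wells lacking PGK as controls. Buffer: 100 mM TEA (pH 7.6), 5 mM MgCl2, 0.01% Tween-20. Coupling enzyme GAPDH (100 nM final) supplies unstable 1,3-BPG in-well.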
* = called active by the depositor; i = inactive; u = inconclusive; x = not tested or not shown; ! = not confirmed by another sample. Calls come from the whole dose curve; as a rule, active = well fitted curve in the direction sought with a large enough effect; inconclusive = small, poorly fitted or top-dose-only effect, or another doubt; inactive = no such curve, though single readings can be large; an effect the other way counts as inactive or inconclusive. Unless noted, % is set by controls: 0 for no effect and ±100 for the full control effect; potency is the fitted concentration of half-maximal effect.

SMILES | GLS inhibitor | USP2a block | KAT2A inh | Tb PFK inh | PGK inhibitor
COc1cc(N=c2ssnc2Cl)c(OC)cc1Cl | 15.8µM*! | -1.6% | 11.2µM* | u | -9.9%
Cc1cc(C)nc(/N=c2/ssnc2Cl)c1 | 10.1% | -1.4% | -5.6% | -22.9% | i
COc1ccc(-c2cc(C(=O)N3CCN(c4ccccc4O)CC3)c3ccccc3n2)cc1 | 7.3% | 1.5% | -10.8% | 0.0% | -0.5%
Oc1ccc(/C=N/N2CCCCC2)c(O)c1 | 6.31µM* | -2.4% | -27.0% | -21.0% | 4.7%
CCc1cc(=O)oc2cc(C)cc(OCC(=O)N[C@@H](CSCc3ccccc3)C(=O)O)c12 | 29.8% | 3.8% | -4.3% | 1.6% | -1.2%
O=C1C=CC(=O)c2c(O)c(CO)c(CO)c(O)c21 | 3.55µM* | x | x | x | 8.91µM*
CC(=C/C(=O)O)/C=C/c1ccc(Cl)o1 | 17.8µM* | 4.5% | -3.1% | -22.4% | u
COc1ccc(CCN2C(=S)NC3CC2(C)Oc2ccc([N+](=O)[O-])cc23)cc1OC (stereo not drawn) | 10µM* | -2.2% | -8.1% | 0.6% | -1.1%
CCOc1cccc2c1Oc1nc(-c3ccccc3)nc(SCC(=O)Nc3ccc(F)cc3)c1C2 | 2.0% | x | 1.0% | x | 3.3%
Cc1nc(C)c(-c2ccc(SCC(=O)Nc3ccc(Br)cc3)nn2)s1 | -8.6% | x | -5.4% | x | 14.7%
O=C(O)c1cc2nccc(-c3ccco3)n2n1 | 11.2µM* | 10.3% | -17.4% | 0.7% | u
CC[C@H]1C(c2ccc(F)cc2)=NN(c2ccccc2)[C@@H]1CO | 18.7% | -15.4% | 39.8µM*! | -2.3% | i
Cn1nnnc1SCC1=C(C(=O)O)N2C(=O)C(NC(=O)C(O)c3ccccc3)C2SC1 (stereo not drawn) | x | x | 9.8% | x | x
CC(C)CCNC(=O)c1ccc2c(c1)NC(=O)C(CS(=O)(=O)Cc1cccc(Br)c1)N2 (stereo not drawn) | 1.4% | x | 18.9% | x | -8.7%
CC(C(=O)O)c1ccc2c(c1)CC(=O)c1ccccc1S2 (stereo not drawn) | -3.3% | x | x | x | x
O=C(COc1ccc(Cl)cc1)Nc1ccc2nc(SCC(=O)N3CCCC3)sc2c1 | -12.4% | x | -9.7% | x | i
O=C(O)c1ccc2c(c1)[C@@H]1C=CC[C@@H]1[C@H](c1ccccn1)N2 | 2.82µM* | x | x | x | u
COc1cccc(/C=C(\C#N)c2nc3ccccc3[nH]2)c1OCC(=O)O | 3.0% | 2.3% | -4.8% | 0.3% | -1.0%
CC(/C=C/c1ccc(C)o1)=C\C(=O)O | 4.3% | -4.3% | u | -24.3% | -2.0%
COc1cccc(C2CC(=O)N3CN(c4ccccc4F)CSC3=C2C#N)c1 (stereo not drawn) | -7.6% | 2.3% | 15.8µM* | -9.2% | -7.5%
CCN(CC)c1ccc(C(=C2C=CC(=[N+](CC)Cc3cccc(S(=O)(=O)[O-])c3)C=C2)c2ccc(N(CC)Cc3cccc(S(=O)(=O)O)c3)cc2)cc1 | x | x | 10µM* | x | x
O=[N+]([O-])c1ccc(N2N=C(c3ccco3)CC2c2ccccc2)cc1 (stereo not drawn) | 1.7% | -8.8% | 2µM* | -5.3% | 6.6%
O=C(O)C1Nc2c(O)cccc2C2C=CCC12 (stereo not drawn) | 12.6µM* | u | -1.8% | u | u
COc1ccc(N2C(=O)NC3CC2(C)Oc2ccc(Cl)cc23)cc1OC (stereo not drawn) | 0.0% | 4.3% | 2.2% | 2.8% | -6.3%
CC1(C)CCCN(C(=O)c2coc(=O)c(Br)c2)C1 | 10µM* | -0.5% | -24.9% | -26.5% | 6.31µM*
SMILES | GLS inhibitor | USP2a block | KAT2A inh | Tb PFK inh | PGK inhibitor
CSCCC(NC(=O)[C@H](Cc1c[nH]c2ccccc12)NC(=O)CNC(=O)[C@H](CCSC)NC(=O)[C@H](Cc1ccc(OS(=O)(=O)O)cc1)NC(=O)[C@@H](N)CC(=O)O)C(=O)N[C@@H](CC(=O)O)C(=O)N[C@@H](Cc1ccccc1)C(N)=O (stereo partly drawn) | -20.4% | x | x | x | x
COC(=O)c1cc(NC(=O)CC2SC(=Nc3ccccc3)N(CCc3c[nH]c4ccccc34)C2=O)cc(C(=O)OC)c1 (stereo not drawn) | 25.1µM* | 0.0% | -24.8% | -0.3% | -2.1%
CC1(C(=O)O)CCC2(C)CCC3(C)C(=CC(=O)[C@@H]4C5(C)CC[C@H](O[C@H]6O[C@H](C(=O)O)C(O)C(O)[C@H]6O[C@@H]6O[C@H](C(=O)O)C(O)C(O)C6O)C(C)(C)[C@@H]5CCC43C)[C@@H]2C1 (stereo partly drawn) | 14.1µM* | x | x | x | x
CCS(=O)(=O)c1ccc(O)c(NC(=O)/C=C/c2ccccc2)c1 | 1.0% | 0.0% | -0.9% | -0.3% | -8.8%
Cc1cc(C(=O)OCC(=O)c2cccc([N+](=O)[O-])c2)c2cccc(C)c2n1 | 0.2% | 11.2µM* | u | -15.8% | 0.0%
CC(C)CC1=C/C(=C/c2ccc(-c3ccccc3)o2)C(=O)O1 | 11.2µM* | -12.8% | u | 4.0% | -8.2%
Cc1ccccc1C(=O)N1CC/C(=N/OS(=O)(=O)O)c2ccc(Cl)cc21 | 6.4% | x | x | x | x
CC1CCN(c2c([N+](=O)[O-])c(=O)n(-c3ccccc3)c3ccccc23)CC1 | 7.7% | 0.0% | 1.41µM* | 1.9% | 9.1%
CC[C@H](C)C(N)C(=O)O (stereo partly drawn) | x | x | 6.0% | x | x
CCN(CC)c1ccc(C(=C2C=CC(=[N+](CC)CC)C=C2)c2ccccc2)cc1 | 6.31µM* | x | u | x | i
COc1ccc(C2=CC3=C(Br)C(=O)C(C)(OC(=O)C4CCCC4)C(=O)C3=CO2)cc1 (stereo not drawn) | 0.6% | 2.8% | -3.8% | -3.1% | 17.8µM*
CCc1cc(=O)oc2cc(C)c(CN3CCCC(C)C3)c(O)c12 (stereo not drawn) | 5.4% | -25.2% | 31.6µM* | u | -4.7%
COc1ccc(OC)c(C2CC(=O)N3CN(c4ccc(C)c(Cl)c4)CSC3=C2C#N)c1 (stereo not drawn) | 9.7% | 4.2% | 14.1µM* | -18.4% | i
COc1cccc(-n2cc(C(=O)Nc3cccc(C(F)(F)F)c3)c3ccccc3c2=O)c1 | 1.7% | x | -10.5% | x | -7.0%
O=[N+]([O-])c1ccccc1C1Nc2cccc3cccc(c23)N1 | 8.91µM* | 0.1% | -4.1% | u | -11.2%
CC(C)CNC(=O)C1Nc2ccccc2C2C=CCC12 (stereo not drawn) | 8.2% | x | x | x | 1.9%
Cc1ccc(-c2noc(-c3nnn(CC(=O)Nc4cc(C)cc(C)c4)c3N)n2)cc1 | -2.3% | x | -22.7% | x | x
CC/C=C(/C(=O)N[C@@H]1C(=O)N2C(C(=O)OCOC(=O)C(C)(C)C)=C(COC(N)=O)CS[C@H]12)c1csc(N)n1 | -16.3% | x | x | x | x
O=S(=O)(c1ccc(NC(=S)N2CCN(c3ccc(O)cc3)CC2)cc1)N1CCOCC1 | 7.08µM* | 1.1% | -9.3% | -8.9% | i
COc1cc(C2CC(=O)N3CN(c4ccccc4C)CSC3=C2C#N)cc(OC)c1OC (stereo not drawn) | x | -5.1% | u | -15.9% | x
COC(=O)CSC1=C(C#N)C(=O)NC(c2ccccc2)S1 (stereo not drawn) | -3.5% | 1.0% | 35.5µM* | u | -0.5%
CC(C)c1ccc(NC(=O)c2ccc(=O)n(Cc3ccccc3)c2)cc1 | -13.5% | x | -3.6% | x | -3.8%
CCCCNC(=O)Cn1c(=O)cc(C)c2c(C)nn(-c3cccc(Cl)c3C)c21 | -16.4% | x | -15.9% | x | 9.2%
Cc1ccc2c(c1)c(CC(NC(=O)c1ccccc1Oc1ccccc1)C(=O)O)cn2C(=O)OCc1ccccc1 (stereo not drawn) | x | x | 10µM* | x | x
CCCCCCCCCCCCCCCCCCc1ccc(C(=O)/C=C\C(=O)O)cc1 | x | x | 2.82µM* | x | x
